Experimental findings from PubChem BioAssay (Tox21) are described below.

The structures appear in SMILES notation. “And” between values parts separate entries of the source, which are not always exact repeats. Equal entries are not always repeated. Inconclusive results are not listed. Some compounds were tested as several samples or in several runs, with calls that do not always agree. The source made the active and inactive calls. Unless noted, calls come from the whole dose curve; as a rule, active = well fitted curve in the direction sought with a large enough effect in the repeat runs; inconclusive = weak or mixed curves; inactive = no such curve, though single readings can be large; an effect the other way counts as inactive or inconclusive.

A short description of assay [1]: qHTS assay for small molecules that induce genotoxicity in human embryonic kidney cells expressing luciferase-tagged ATAD5 (AID 651632). Note: nearly all actives have a fitted effect of over 15% in size. In short, it runs like this: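 Increased luciferase signal from ATAD5-tagged reporter cells indicates DNA-damage-driven ATAD5 induction. HEK293T cells are treated for 16 hr at 37C before detection with Amplite.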
Assay [2] in a line: qHTS assay for small molecule agonists of the p53 signaling pathway - cell viability (AID 651633; calls by dose curve; note: nearly all actives have a fitted effect of over 30% in size; note: potency is the fitted concentration of half-maximal effect). The procedure, abridged:
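p53RE-bla cells were treated with compound for 16 hours at 37 C. Cytotoxicity was then measured as CellTiter-Glo luminescence after 30 min at room temperature.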

Assay [3] is described as follows: qHTS assay for small molecule disruptors of the mitochondrial membrane potential - cell viability (AID 720634; calls by dose curve; note: nearly all actives have a fitted effect of over 20% in size; note: potency is the fitted concentration of half-maximal effect). In short, it runs like this:
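After overnight attachment at 37 C, HepG2 cells received compound or DMSO vehicle for 1 hr. Viability is then taken from ATP-driven luminescence following a 30 min room-temperature CellTiter-Glo step.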

Assay [4] is described as follows: qHTS assay for small molecule disruptors of the mitochondrial membrane potential (AID 720635). Note: potency is the fitted concentration of half-maximal effect. The procedure, abridged: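 HepG2 cells exposed to compound 1 hr at 37C, then Mito-MPS dye 30 min. Ratio read of aggregate (540/590 nm) versus monomer (490/535 nm) fluorescence.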
Assay [5] can be described thus: qHTS assay to test for compound auto fluorescence at 590 nm (red) in HepG2 cells (AID 720674). The procedure, abridged: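 Fluorescence at 590 nm emission following 540 nm excitation was recorded from HepG2 wells one hour after compound transfer, with DMSO-only wells as vehicle and Rose Bengal sodium equivalency as the scale.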
In general terms: Quantitative high-throughput screening tests each substance at several concentrations.

Assay [6] can be described thus: qHTS assay to test for compound auto fluorescence at 535 nm (green) in HepG2 cells (AID 720675).
Assay [7] can be described thus: qHTS assay to test for compound auto fluorescence at 590 nm (red) in HEK293 cells (AID 720679). In short, it runs like this: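 HEK293 cells (2,000/well, medium with 10% dialyzed FBS) attached for 4-5 hr at 37C, received 23 nL compound and were incubated overnight at 37C, 5% CO2. Red fluorescence was then read at 540/590nm Ex/Em, referenced to Rose Bengal sodium.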

Assay [8] is described as follows: qHTS assay to test for compound auto fluorescence at 535 nm (green) in HEK293 cells (AID 720680).
Assay [9] can be described thus: qHTS assay to test for compound auto fluorescence at 460 nm (blue) in HEK293 cell free culture (AID 720681). In short, it runs like this:
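Compounds were added to cell-free DMEM with 10% FBS and fluorescence read directly. The blue channel used 405 nm excitation and 460 nm emission, with triamterene as the reference fluorophore.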

Assay [10] in a line: qHTS assay to test for compound auto fluorescence at 535 nm (green) in HEK293 cell free culture (AID 720682). In short, it runs like this: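 Using fluorescein as calibrant, autofluorescence was quantified at 485/535 nm in cell-free DMEM containing 10% FBS after pintool addition of compound or vehicle.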
The nature of assay [11]: qHTS assay to test for compound auto fluorescence at 590 nm (red) in HEK293 cell free culture (AID 720683). In short, it runs like this:
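Cell-free wells of DMEM with 10% FBS received compound, and intrinsic fluorescence was read at excitation/emission 540/590 nm. Values expressed as equivalence to Rose Bengal sodium.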

A short description of assay [12]: qHTS assay to test for compound auto fluorescence at 590 nm (red) in HepG2 cell free culture (AID 720684). The procedure, abridged: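 Compounds are added to culture medium (MEM, 10% FBS) lacking cells, then fluorescence is read at excitation 540 nm, emission 590 nm, with Rose Bengal sodium as the equivalency standard.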
The nature of assay [13]: qHTS assay to test for compound auto fluorescence at 460 nm (blue) in HepG2 cell free culture (AID 720685). The procedure, abridged: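 Compound (23 nL) or DMSO pinned into cell-free MEM with 10% FBS; blue fluorescence read at 405/460 nm excitation/emission, expressed as auto-fluorescence equivalency to triamterene.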
The nature of assay [14]: qHTS assay to test for compound auto fluorescence at 535 nm (green) in HepG2 cell free culture (AID 720686).
Assay [15] in a line: qHTS assay to test for compound auto fluorescence at 460 nm (blue) in HepG2 cells (AID 720687). The procedure, abridged:
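HepG2 cells in MEM with 10% FBS, attached overnight at 37 C, were exposed to compound or DMSO for 1 hr at 37 C, 5% CO2. Blue fluorescence was read at 405/460 nm, with triamterene as reference fluorophore.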

Assay [16] in a line: qHTS assay to test for compound auto fluorescence at 460 nm (blue) in HEK293 cells (AID 720678). In short, it runs like this:
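HEK293 cells (2,000 per well, medium with 10% dialyzed FBS) attached for 4-5 hr at 37C, then received compound and stood overnight at 37C, 5% CO2. Blue fluorescence was read at Ex/Em 405/460 nm and expressed relative to triamterene.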

In assay [17] the target is Glucocorticoid receptor (Homo sapiens) (UniProt P04150). Briefly: qHTS assay to identify small molecule antagonists of the glucocorticoid receptor (GR) signaling pathway (AID 720692; active = well fitted inhibition curve with a large enough effect in the signal ratio in the repeat runs, not every such curve was filed as active; the % refers to the signal ratio; note: potency is the fitted concentration of half-maximal effect). In short, it runs like this: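 Cells plated, rested 4 h at 37 C/5% CO2; compounds in DMSO pin-transferred; dexamethasone added to 5 nM final; 18 h at 37 C; B/G FRET substrate added, 2 h room temperature; fluorescence measured.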

Assay [18] has the same target. Briefly: qHTS assay to identify small molecule agonists of the glucocorticoid receptor (GR) signaling pathway (AID 720691; active = well fitted activation curve with a large enough effect in the signal ratio in the repeat runs, not every such curve was filed as active; the % refers to the signal ratio). To be noted: GR-bla HeLa, beta-lactamase reporter ratio, 18 h; activation: at 62.4 µM (top of the series). The procedure, abridged: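 Agonist mode in a HeLa line carrying a GRE-controlled beta-lactamase reporter. Compounds act for 18 h at 37 C before a 2 h room-temperature FRET substrate step and fluorescence reading.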
% is set by controls: 0 for no effect and ±100 for the full control effect.

Chain of Glucocorticoid receptor (Homo sapiens) (P04150 whole entry, looked up): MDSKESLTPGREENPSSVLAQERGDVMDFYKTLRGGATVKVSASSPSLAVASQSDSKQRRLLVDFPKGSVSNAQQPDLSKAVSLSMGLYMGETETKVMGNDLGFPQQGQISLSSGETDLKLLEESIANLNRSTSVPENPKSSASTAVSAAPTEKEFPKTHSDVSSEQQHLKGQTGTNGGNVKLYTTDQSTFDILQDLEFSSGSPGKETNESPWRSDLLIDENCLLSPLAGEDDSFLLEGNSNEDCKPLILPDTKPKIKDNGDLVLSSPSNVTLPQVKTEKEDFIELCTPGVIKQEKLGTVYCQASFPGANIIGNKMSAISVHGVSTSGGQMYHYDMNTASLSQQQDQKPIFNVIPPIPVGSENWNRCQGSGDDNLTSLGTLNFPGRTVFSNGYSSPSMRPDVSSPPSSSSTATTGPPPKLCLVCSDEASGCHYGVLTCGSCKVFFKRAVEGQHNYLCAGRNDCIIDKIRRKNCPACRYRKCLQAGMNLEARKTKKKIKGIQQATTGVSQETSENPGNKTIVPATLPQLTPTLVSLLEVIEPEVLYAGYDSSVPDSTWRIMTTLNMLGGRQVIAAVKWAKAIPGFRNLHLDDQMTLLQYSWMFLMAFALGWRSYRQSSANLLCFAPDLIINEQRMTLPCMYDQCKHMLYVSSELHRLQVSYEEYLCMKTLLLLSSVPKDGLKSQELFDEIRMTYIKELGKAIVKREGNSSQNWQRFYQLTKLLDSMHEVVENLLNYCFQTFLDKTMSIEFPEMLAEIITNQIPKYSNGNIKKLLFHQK

As to `C=CC(=O)[O][Sn]([CH2]CCC)([CH2]CCC)[CH2]CCC`, the Potency entry in assay [1], in assay [6], in [9], in assay [13], in assay [14] and in assay [15] was “inactive” throughout. Moreover, the Potency is 864 nM (active) in assay [2], 1930 nM (active) in assay [3] and 86.3 nM (active) in assay [4]. Also, the compound was classed as inactive in assay [5], in assay [7], in [8], in assay [10], in assay [11] and in [12].

Regarding `CC(=O)[O][Pb]([c]1ccccc1)([c]1ccccc1)[c]1ccccc1`, the Potency entry in assay [1], in assay [6], in [16], in assay [9], in assay [13] and in assay [14] was “inactive” throughout. In addition, the Potency result in assay [15] was “inactive”. Also, the Potency in assay [2] is 2730 nM (active); in assay [3] it was 30600 nM (active); in assay [4], 1090 nM (active). In addition, the compound was called inactive in assay [5], in assay [8] and in assay [11].

As to `COc1ccc(Cc2nccc3cc(OC)c(OC)cc23)cc1OC`, the Potency result in assay [1], in assay [2] and in assay [3] was “inactive” throughout. Besides, in assay [5], the fluorescence, relative to Rose Bengal was 0.593% [at 18.6 µM] (inactive). For the same compound, the fluorescence, % of fluorescein control in [6] was 0.0156% [at 18.6 µM] (inactive); in assay [14], -0.0438% [at 18.6 µM] (inactive). Moreover, in assay [16], the fluorescence, % of triamterene was -0.311% [at 18.6 µM] (inactive). In addition, the fluorescence, % of fluorescent control in assay [7] was -0.0717% [at 18.6 µM] (inactive); in assay [9], -0.0156% [at 18.6 µM] (inactive); in [11], -0.0177% [at 18.6 µM] (inactive); in assay [13] it was 0.0281% [at 18.6 µM] (inactive); in assay [15], -0.0587% [at 18.6 µM] (inactive). In assay [8], the fluorescence, % of fluorescein is -0.0425% [at 18.6 µM] (inactive). Further, the activity change in assay [10] was -0.0465% [at 18.6 µM] (inactive). Besides, the fluorescence, % of Rose Bengal in assay [12] is -0.262% [at 18.6 µM] (inactive).

Regarding `CN1CCc2cc(Cl)c(O)cc2[C@H]2c3ccccc3CC[C@@H]21`, the Potency result in [1], in assay [2], in assay [3], in [6], in assay [9] and in assay [13] was “inactive” each time. The Potency entry in [14] and in assay [15] was “inactive” each time. In addition, the call in assay [7], in assay [8], in assay [10], in [11] and in [12] was inactive.

Regarding `Cc1ccn2nc(S(=O)(=O)Nc3c(F)cccc3F)nc2n1`, the Potency result in [1], in [2], in assay [3], in [6], in [16] and in assay [9] was “inactive” throughout. Besides, the Potency result in [13], in assay [14] and in [15] was “inactive” in each case. Further, the call in assay [5], in [7], in [8], in assay [10] and in [12] was inactive.

Turning to `CCn1cc[n+](C)c1` (tested in a mixture with another compound), the Potency entry in [1], in assay [2], in assay [4], in assay [6], in assay [16] and in [9] was “inactive” each time. For the same compound, the Potency result in assay [13], in assay [14] and in assay [15] was “inactive” throughout. For the same compound, the outcome in assay [5], in [7], in [8], in [10], in assay [11] and in assay [12] was inactive.

Take `[O]=[Cr](=[O])([OH])[O][Cr](=[O])(=[O])[OH]`: the Potency result in assay [1], in [6], in assay [16], in [9], in assay [13] and in [14] was “inactive” in each case. In addition, the Potency entry in assay [15] is “inactive”. Also, the Potency in assay [2] is 19.5 µM (active) [middle of 4 runs]; in [3], “inactive and 27.6 µM (active) and 30.6 µM (active)”; in assay [4], “inactive and 13.8 µM (active) and 27.3 µM (active)”; in assay [17], 3080 nM (active). Also, the outcome in assay [7], in [8], in assay [10], in assay [11] and in assay [12] was inactive.

For the compound `BrCCCBr`, the Potency entry in assay [1], in assay [2], in assay [3], in assay [4], in assay [6] and in assay [16] was “inactive” throughout. Moreover, the Potency entry in assay [9], in assay [13], in assay [14], in assay [15], in [18] and in assay [17] was “inactive” each time. The call in assay [5], in assay [7], in [8], in assay [10], in assay [11] and in [12] was inactive.
